From PubChem BioAssay come the findings set out here.

Each structure is given as a SMILES string. Active and inactive are the calls of the source.

Test [1] has as its system Human papillomavirus type 1a protein E7 (residues 44-93). As to the kind of experiment: HPV1a E7 fragment binders on microarrays, primary screen, biochemical, small-molecule microarray, residues 44-93, 635 nm fluorescence (AID 1108).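 Further: E7 fragment applied at 1 µg/mL in TBST for 1 h at 4 C; score combines spot fluorescence with its signal to noise ratio.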 To be noted: small-molecule microarray binding, fluorescence 635 nm; higher = more signal.
A short description of test [2]: modulators of HCV replicon luciferase signal, primary screen, HCV replication inhibitor project, Huh7 cells, luciferase reporter (AID 1109).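 Further: huh7 hepatoma cells harbouring a luciferase neomycin HCV replicon reporter; luciferase luminescence as measure of HCV replicon replication; test concentration not given here.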 To be noted: 48 h, higher = more signal. Background: A replicon is a self-replicating genome or part of one, used to study replication in cells.
In test [3] the target is Left-right determination factor 2 (Homo sapiens) (UniProt O00292). As to the kind of experiment: LEFTY2 binders on small-molecule microarrays, primary screen, biochemical, small-molecule microarray, 635 nm fluorescence scan (AID 1110). Conditions: LEFTY2 binding, higher = more signal.
The target of test [4] is Calmodulin-1 (Homo sapiens) (UniProt P0DP23). Briefly: CALM1 binders on microarrays, EGTA buffer, profiling panel, biochemical, small-molecule microarray, Cy5-labelled CALM1 (AID 1111).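 Further: labelled calmodulin applied in Tris saline Tween buffer holding calcium plus EGTA and DTT.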 To be noted: Cy5-CALM1 binding fluorescence, higher = more signal.
For test [5] the target is unchanged. Briefly: calcium-bound CALM1 binders on microarrays, profiling panel, artefact control for SMM control-protein annotation, biochemical, small-molecule microarray, Cy5-labelled CALM1, plus calcium (AID 1112).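 Further: score merges spot fluorescence with signal to noise from triplicate slides.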 Conditions: Cy5-CALM1 binding fluorescence, higher = more signal.
The nature of test [6]: small-molecule microarray binders of probe aWnt5a, primary screen, biochemical, biotinylated probe, 635/667 nm fluorescence (AID 1113).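 Further: score merges 667 nm fluorescence intensity with signal-to-noise per printed feature.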 To be noted: higher = more signal.
The nature of test [7]: small-molecule microarray binders of probe aShh, primary screen, biochemical, biotinylated probe, 635/667 nm fluorescence (AID 1114).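 Further: probe is biotin-labelled aShh protein from a stem cell growth factor screen; measures binding of labelled protein to compounds printed on the slide; score merges feature fluorescence at 667 nm with signal-to-noise.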 To be noted: higher = more signal.
Test [8] can be described thus: small-molecule microarray binders of probe aNog, primary screen, biochemical, biotinylated probe, 635/667 nm fluorescence (AID 1115).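 Further: probe is biotinylated aNog protein used at 0.15 µg/mL for 1 h at 4 C; z-score combines 667 nm fluorescence of each spot with its signal to noise.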 Conditions: higher = more signal.
Test [9] addresses Torsin-1A-interacting protein 1 (Homo sapiens) (UniProt Q5JTV8). Briefly: LAP1 binders from COS7 cell lysate, primary screen, small-molecule microarray, 635/667 nm fluorescence (AID 1116). To be noted: COS7-hLAP1 lysate binding, 635 nm fluorescence, higher = more signal.
For test [10], the target named is Alpha-bungarotoxin (Bungarus multicinctus) (UniProt P60615). Briefly: alpha-bungarotoxin binders on microarray, profiling panel, artefact control for SMM control protein annotation, biochemical, small-molecule microarray, Alexa647 label, 635/667 nm fluorescence (AID 1117). To be noted: alpha-BTX-A647 binding fluorescence, higher = more signal.
The target in another test is Albumin (Bos taurus) (UniProt P02769). Briefly: bovine serum albumin binders on microarray, profiling panel, artefact control for SMM control protein annotation, biochemical, small-molecule microarray, Alexa647 label, 635/667 nm fluorescence (AID 1118).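 Further: score merges 667 nm emission intensity and signal-to-noise per printed compound spot.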 To be noted: BSA-A647 binding, fluorescence 635 nm, higher = more signal.
Test [11] in a line: small-molecule microarray binders of probe aXIP, primary screen, biochemical, NeuroSMM set, 635/667 nm fluorescence (AID 1119).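 Further: probe is the protein aXip251-270 applied at 1 µg/mL to compound-printed slides; binding of probe to printed compounds measured as 667 nm fluorescence plus signal to noise.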 To be noted: higher = more signal, called active from +8 up or from −8 down.
A short description of test [12]: small-molecule binders of probe aNOTCH3, primary screen, biochemical, small-molecule microarray, 635/667 nm fluorescence (AID 1120).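 Further: probe is a biotin-tagged antibody raised against NOTCH3 rather than NOTCH3 protein; score merges spot fluorescence near 667 nm with spot signal to noise.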 To be noted: higher = more signal.
Test [13] in a line: small-molecule binders of probe aNOTCH2, primary screen, biochemical, small-molecule microarray, 635/667 nm fluorescence (AID 1121).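 Further: score merges feature fluorescence read at 667 nm with its signal to noise.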 To be noted: higher = more signal.
Test [14] concerns the target Carbonic anhydrase 2 (Homo sapiens) (UniProt P00918). As to the kind of experiment: CAII small-molecule binders, profiling panel, biochemical, small-molecule microarray, Alexa647-labelled CAII (AID 1122). Conditions: CAII-A647 binding fluorescence, higher = more signal.
A short description of test [15]: COS7 lysate on small-molecule microarray, probe aHis, 635 nm (AID 1123).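 Further: z-score combines 667nm fluorescence intensity with signal-to-noise per printed compound spot.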 Conditions: COS7 cell lysate, fluorescence, higher = more signal.
Test [16] is described as follows: compound binding in COS7 lysate, probe aLAP1, primary screen, cell lysate, small-molecule microarray (AID 1124).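 Further: lysate comes from COS7 cells expressing LAP1 and is applied at 0.3 µg/mL; score merges spot fluorescence near 667 nm with signal-to-noise over triplicate slides.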 To be noted: probe aLAP1, fluorescence, higher = more signal.
The test system of another test is Sam68 (KHDRBS1). As to the kind of experiment: Sam68 small-molecule binders, primary screen, biochemical, small-molecule microarray, 635 nm fluorescence (AID 1125).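 Further: score merges 667 nm channel intensity with signal to noise over triplicate slides.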 Conditions: small-molecule microarray binding, higher = more signal.
The subject of test [17] is Chordin-like protein 2 (CHRDL2). Briefly: CHRDL2 small-molecule binders, primary screen, biochemical, small-molecule microarray, 635 nm fluorescence (AID 1126).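 Further: printed compound slides probed with Chrdl2 protein at 4 µg/mL for 1 h at 4 C; score merges 667 nm emission intensity with signal to noise over three replicate slides.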 To be noted: small-molecule microarray binding, fluorescence 635 nm; higher = more signal.
Test [18] concerns the target Concanavalin-A (Canavalia ensiformis) (UniProt P02866). As to the kind of experiment: ConA small-molecule binders, primary screen, artefact control for SMM control protein annotation, biochemical, small-molecule microarray, Alexa647 label, 635 nm (AID 1127).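 Further: z combines 667 nm emission intensity with signal-to-noise across three replicate slides.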 To be noted: ConA-A647 binding fluorescence, higher = more signal.

Sequence of Alpha-bungarotoxin (Bungarus multicinctus) (P60615 whole entry, looked up): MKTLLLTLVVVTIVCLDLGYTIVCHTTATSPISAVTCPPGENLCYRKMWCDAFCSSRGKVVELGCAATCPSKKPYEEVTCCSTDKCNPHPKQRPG
Sequence of Torsin-1A-interacting protein 1 (Homo sapiens) (Q5JTV8 whole entry, looked up): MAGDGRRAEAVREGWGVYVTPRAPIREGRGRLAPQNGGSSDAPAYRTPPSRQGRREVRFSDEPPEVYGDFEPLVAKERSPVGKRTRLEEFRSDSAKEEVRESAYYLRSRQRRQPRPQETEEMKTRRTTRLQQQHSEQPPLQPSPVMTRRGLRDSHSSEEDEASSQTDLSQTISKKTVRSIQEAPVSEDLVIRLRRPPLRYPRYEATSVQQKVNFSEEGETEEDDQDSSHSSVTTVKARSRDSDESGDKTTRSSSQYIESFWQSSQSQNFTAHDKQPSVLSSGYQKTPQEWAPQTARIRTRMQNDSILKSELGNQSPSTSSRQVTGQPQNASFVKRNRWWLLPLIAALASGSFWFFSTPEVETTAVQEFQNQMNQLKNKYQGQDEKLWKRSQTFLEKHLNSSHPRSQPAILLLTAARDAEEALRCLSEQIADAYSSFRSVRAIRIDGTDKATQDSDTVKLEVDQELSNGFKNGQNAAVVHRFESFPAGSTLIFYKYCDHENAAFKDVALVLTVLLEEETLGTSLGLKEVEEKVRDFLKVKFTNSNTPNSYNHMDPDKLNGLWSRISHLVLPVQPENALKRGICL
Sequence of Albumin (Bos taurus) (P02769 whole entry, looked up): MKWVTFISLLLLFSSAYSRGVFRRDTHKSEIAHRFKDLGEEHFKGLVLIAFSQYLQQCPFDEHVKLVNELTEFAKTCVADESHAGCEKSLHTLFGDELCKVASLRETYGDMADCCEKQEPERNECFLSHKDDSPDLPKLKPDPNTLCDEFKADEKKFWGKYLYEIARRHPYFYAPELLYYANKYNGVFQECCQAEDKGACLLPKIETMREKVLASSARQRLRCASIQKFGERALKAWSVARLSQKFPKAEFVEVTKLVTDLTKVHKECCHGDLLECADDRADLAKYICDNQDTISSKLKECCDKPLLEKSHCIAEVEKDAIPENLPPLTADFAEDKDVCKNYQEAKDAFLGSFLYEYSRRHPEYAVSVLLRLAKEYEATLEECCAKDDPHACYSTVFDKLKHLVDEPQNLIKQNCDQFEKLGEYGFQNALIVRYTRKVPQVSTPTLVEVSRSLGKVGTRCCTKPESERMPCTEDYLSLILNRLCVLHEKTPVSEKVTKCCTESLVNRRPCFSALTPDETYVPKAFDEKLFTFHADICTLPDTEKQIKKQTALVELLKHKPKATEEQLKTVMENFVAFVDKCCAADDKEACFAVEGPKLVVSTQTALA
Sequence of Concanavalin-A (Canavalia ensiformis) (P02866 whole entry, looked up): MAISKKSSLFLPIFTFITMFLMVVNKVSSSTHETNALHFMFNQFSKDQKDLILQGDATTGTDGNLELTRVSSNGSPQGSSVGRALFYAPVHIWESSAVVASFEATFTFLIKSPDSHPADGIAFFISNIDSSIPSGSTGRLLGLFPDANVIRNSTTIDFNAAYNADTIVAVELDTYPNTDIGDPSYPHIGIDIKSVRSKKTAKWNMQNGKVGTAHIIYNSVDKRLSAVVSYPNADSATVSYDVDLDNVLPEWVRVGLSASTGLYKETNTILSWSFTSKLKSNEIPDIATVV
Sequence of Left-right determination factor 2 (Homo sapiens) (O00292 whole entry, looked up): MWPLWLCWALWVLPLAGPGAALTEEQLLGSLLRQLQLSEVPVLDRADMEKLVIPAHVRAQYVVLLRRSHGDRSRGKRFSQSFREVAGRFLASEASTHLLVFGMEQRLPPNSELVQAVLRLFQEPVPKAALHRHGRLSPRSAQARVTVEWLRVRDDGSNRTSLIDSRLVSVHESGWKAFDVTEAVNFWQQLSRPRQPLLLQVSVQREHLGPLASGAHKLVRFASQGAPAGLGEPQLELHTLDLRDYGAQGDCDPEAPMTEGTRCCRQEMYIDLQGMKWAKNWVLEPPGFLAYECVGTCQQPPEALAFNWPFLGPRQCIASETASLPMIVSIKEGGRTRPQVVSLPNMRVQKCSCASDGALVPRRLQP

Consider `COc1ccc([Si](C)(C)[C@H]2[C@H](CCO)O[C@@]3(C(=O)N(Cc4cccc(N5CCOC5=O)c4)c4ccccc43)[C@@H]2C)cc1`, for which the composite z-score in test [1] is 1.1; in test [3], 0.118; in test [4], 1.4; in test [5], -0.207; in test [6], -0.101; in [7], 0.0668. Besides, the composite z-score in test [8] was -0.118; in [9], -0.18; in [10], 0.355; with Albumin (Bos taurus), 0.688; in [12], 0.0203; in test [13], -0.0942. Besides, the composite z-score in [14] is 0.281; in test [15], 1.04; in [16] it was -0.15; in the test with Sam68 (KHDRBS1), 0.996; in [17], -0.0894; in test [18], 1.1. Further, in test [2], the z-score is -4.39. For the same compound, the composite Z-score in test [11] was 0.207 (inactive).
For the compound `COCCCNC(=O)[C@@H]1c2ccccc2C(=O)N(c2ccc(C)cn2)[C@H]1c1ccc(CO)cc1`, the composite z-score in test [1] was -0.745; in test [3] it was -1.83; in test [4] it was -0.878; in test [5] it was -0.827; in test [6] it was -0.363; in test [7], -0.19. For the same compound, the composite z-score in test [8] was -0.244; in test [9] it was -2.83; in [10], -0.958; in the test with Albumin (Bos taurus), -0.767; in [12], -0.644; in [13], -0.18. For the same compound, the composite z-score in test [14] is 0.0072; in test [15] it was -0.908; in [16] it was -0.721; in the test on Sam68 (KHDRBS1), -1.42; in [17] it was -2.03; in test [18] it was -0.482. The z-score in test [2] amounted to 0.176. Moreover, in test [11], the composite Z-score is 0.567 (inactive).
As to `NC(=O)NCC#Cc1ccc2c(c1)[C@]1(C(=O)N2)[C@H](c2ccc(O)cc2)N2[C@H](c3ccccc3)[C@H](c3ccccc3)OC(=O)[C@H]2[C@@H]1C(=O)NC[C@H](O)c1ccccc1`, the composite z-score in [1] was -0.631; in test [3] it was -1.67; in test [4], -0.699; in test [5] it was 0.827; in [6], -0.219; in test [7], -0.276. The composite z-score in [8] is 0.241; in test [9], -0.243; in test [10], -2; with Albumin (Bos taurus), 0.233; in [12], -0.464; in test [13], -0.122. The composite z-score in test [14] was -0.051; in test [15], 0.327; in test [16] it was 0.469; in the test with Sam68 (KHDRBS1), -1.03; in test [17], -1.12; in test [18], -1.34. In test [2], the z-score came to 0.918. The composite Z-score in test [11] is -0.539 (inactive).
For `C/C=C/[C@@H](CCn1cc([C@H](O)c2ccccc2)nn1)[Si](C)(C)c1ccc(OC)cc1`, the composite z-score is 0.434 in test [1]; -1.32 in [3]; -1.34 in test [4]; -1.35 in test [5]; -0.012 in test [6]; 0.0639 in test [7]. Besides, the composite z-score in [8] was -0.738; in [9], 0.834; in test [10], 0.478; with Albumin (Bos taurus), -0.91; in [12], -0.367; in test [13] it was -0.195. In addition, the composite z-score was -0.105 in test [14]; 1.15 in [15]; 0.614 in [16]; -0.123 in the test on Sam68 (KHDRBS1); 0.0697 in [17]; -0.333 in test [18]. This compound also yielded a z-score in test [2] of -2.6. The composite Z-score in test [11] is 2.17 (inactive).
As to `COCCOC(=O)N1C(=O)[C@@]2(c3ccccc31)[C@H](c1ccccc1OCCO)N1[C@H](c3ccccc3)[C@H](c3ccccc3)OC(=O)[C@H]1[C@@H]2C(=O)N1CCc2cc(OC)c(OC)cc2C1`, the composite z-score was 0.825 in test [1]; 0.415 in test [3]; 1.29 in test [4]; 0.0498 in [5]; -0.0161 in test [6]; 0.399 in test [7]. Moreover, the composite z-score in [8] was 0.194; in test [9], 0.561; in [10], 0.91; with Albumin (Bos taurus), -0.274; in test [12] it was 0.0833; in [13] it was -0.0176. In addition, the composite z-score in test [14] worked out at 0.335; in test [15], 0.51; in test [16], 0.0553; with Sam68 (KHDRBS1), 1.27; in test [17], 0.475; in test [18] it was 1.18. The compound also displayed a z-score in test [2] of -2.37. In addition, the composite Z-score in [11] is 0.511 (inactive).
